# In PubChem BioAssay AID1159580 (chemical genetic matrix, 2015):
# Where “and” joins values, the source holds several entries; their conditions need not be identical. Equal values may be shown once. Among all 5,500 compounds or so, about 2,000 (36%) were called active. Another 18% or so got no clear call; they are omitted. Cut-off read from the data, not from the text of the source: active = normalized growth mostly below about 0.91 (no sharp cut-off); inconclusive = no clear call, values can overlap the other calls; inactive = mostly above about 0.92. The list shows a part of the results.
# Experiment: chemical genetic growth profiling, strain panel (AID 1159580);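 note: tested at 20 µM; growth read once vehicle control cultures reached saturation at 30 °C; 1 = growth at the plate median or of vehicle wells; lower values mean less growth of the strain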
# Settings: growth OD
compound,measurement,setting,value
COc1ccc2c(=O)c(OC)c(-c3ccccc3)oc2c1,normalized growth,"S. cerevisiae deletion strains, locus YBR021W, strain FUR4, stronger effect = lower value",0.758 (active)
same,normalized growth,"S. cerevisiae deletion strains, locus YBR229C, strain ROT2, stronger effect = lower value",0.966 (inactive)
same,normalized growth,"S. cerevisiae deletion strains, locus YCL029C, strain bik1, stronger effect = lower value",0.945 (inactive)
same,normalized growth,"S. cerevisiae deletion strains, locus YDL035C, strain GPR1, stronger effect = lower value",0.83 (active)
same,normalized growth,"S. cerevisiae deletion strains, locus YDL074C, strain BRE1, stronger effect = lower value",0.713 (active)
same,normalized growth,"S. cerevisiae deletion strains, locus YDL101C, strain DUN1, stronger effect = lower value",0.855 (active)
same,normalized growth,"S. cerevisiae deletion strains, locus YDL185W, strain tfp1, stronger effect = lower value",0.951 (inactive)
same,normalized growth,"S. cerevisiae deletion strains, locus YDL192W, strain arf1, stronger effect = lower value",0.829 (active)
same,normalized growth,"S. cerevisiae deletion strains, locus YDR101C, strain arx1, stronger effect = lower value",0.855 (active)
same,normalized growth,"S. cerevisiae deletion strains, locus YDR162C, strain NBP2, stronger effect = lower value",0.68 (active)
same,normalized growth,"S. cerevisiae deletion strains, locus YDR318W, strain mcm21, stronger effect = lower value",0.863 (active)
same,normalized growth,"S. cerevisiae deletion strains, locus YDR388W, stronger effect = lower value",0.929 (inactive)
same,normalized growth,"S. cerevisiae deletion strains, locus YDR502C, strain sam2, stronger effect = lower value",0.836 (active)
same,normalized growth,"S. cerevisiae deletion strains, locus YEL061C, strain CIN8, stronger effect = lower value",0.891 (active)
same,normalized growth,"S. cerevisiae deletion strains, locus YER110C, stronger effect = lower value",0.932 (inactive)
same,normalized growth,"S. cerevisiae deletion strains, locus YER155C, strain BEM2, stronger effect = lower value",0.893 (active)
same,normalized growth,"S. cerevisiae deletion strains, locus YER167W, strain BCK2, stronger effect = lower value",0.858 (active)
same,normalized growth,"S. cerevisiae deletion strains, locus YGL078C, strain dbp3, stronger effect = lower value",0.939 (inactive)
same,normalized growth,"S. cerevisiae deletion strains, locus YGL086W, strain mad1, stronger effect = lower value",0.867 (active)
same,normalized growth,"S. cerevisiae deletion strains, locus YGL248W, strain PDE1, stronger effect = lower value",0.831 (active)
same,normalized growth,"S. cerevisiae deletion strains, locus YGR078C, strain PAC10, stronger effect = lower value",0.743 (active)
same,normalized growth,"S. cerevisiae deletion strains, locus YGR135W, strain pre9, stronger effect = lower value",0.754 (active)
same,normalized growth,"S. cerevisiae deletion strains, locus YGR229C, strain SMI1, stronger effect = lower value",0.477 (active)
same,normalized growth,"S. cerevisiae deletion strains, locus YGR252W, strain gcn5, stronger effect = lower value",0.582 (active)
same,normalized growth,"S. cerevisiae deletion strains, locus YHR030C, strain SLT2, stronger effect = lower value",0.646 (active) and 0.936 (inactive)
same,normalized growth,"S. cerevisiae deletion strains, locus YHR079C, strain IRE1 (second series), stronger effect = lower value",0.943 (inactive)
same,normalized growth,"S. cerevisiae deletion strains, locus YHR079C, strain IRE1, stronger effect = lower value",0.925 (inactive)
same,normalized growth,"S. cerevisiae deletion strains, locus YHR094C, strain hxt1, stronger effect = lower value",0.977 (inactive)
same,normalized growth,"S. cerevisiae deletion strains, locus YHR129C, strain ARP1, stronger effect = lower value",0.858 (active)
same,normalized growth,"S. cerevisiae deletion strains, locus YHR200W, strain rpn10, stronger effect = lower value",0.892 (active)
same,normalized growth,"S. cerevisiae deletion strains, locus YIL066C, strain RNR3, stronger effect = lower value",0.771 (active)
same,normalized growth,"S. cerevisiae deletion strains, locus YIL073C, strain SPO22, stronger effect = lower value",0.862 (inactive)
same,normalized growth,"S. cerevisiae deletion strains, locus YIL125W, strain kgd1, stronger effect = lower value",0.975 (inactive)
same,normalized growth,"S. cerevisiae deletion strains, locus YIR030C, strain dcg1, stronger effect = lower value",0.928 (inactive)
same,normalized growth,"S. cerevisiae deletion strains, locus YJL095W, strain BCK1, stronger effect = lower value",0.454 (active) and 0.941 (inactive)
same,normalized growth,"S. cerevisiae deletion strains, locus YJL134W, strain LCB3, stronger effect = lower value",0.951 (inactive)
same,normalized growth,"S. cerevisiae deletion strains, locus YJL168C, strain set2, stronger effect = lower value",0.97 (inactive)
same,normalized growth,"S. cerevisiae deletion strains, locus YJL187C, strain SWE1 (second series), stronger effect = lower value",0.859 (active)
same,normalized growth,"S. cerevisiae deletion strains, locus YJR043C, strain POL32, stronger effect = lower value",0.797 (active)
same,normalized growth,"S. cerevisiae deletion strains, locus YJR066W, strain TOR1, stronger effect = lower value",0.867 (inactive)
same,normalized growth,"S. cerevisiae deletion strains, locus YJR075W, strain HOC1, stronger effect = lower value",0.89 (inactive)
same,normalized growth,"S. cerevisiae deletion strains, locus YKL009W, strain mrt4, stronger effect = lower value",0.901 (inactive)
same,normalized growth,"S. cerevisiae deletion strains, locus YKL068W, stronger effect = lower value",0.975 (inactive)
same,normalized growth,"S. cerevisiae deletion strains, locus YKL085W, strain MDH1 (second series), stronger effect = lower value",0.974 (inactive)
same,normalized growth,"S. cerevisiae deletion strains, locus YKL085W, strain MDH1, stronger effect = lower value",0.974 (inactive)
same,normalized growth,"S. cerevisiae deletion strains, locus YKL190W, strain CNB1, stronger effect = lower value",0.923 (inactive)
same,normalized growth,"S. cerevisiae deletion strains, locus YKR001C, strain vps1, stronger effect = lower value",0.848 (active)
same,normalized growth,"S. cerevisiae deletion strains, locus YLR039C, strain RIC1, stronger effect = lower value",0.906 (inactive)
same,normalized growth,"S. cerevisiae deletion strains, locus YLR058C, strain SHM2, stronger effect = lower value",0.888 (active)
same,normalized growth,"S. cerevisiae deletion strains, locus YLR102C, strain apc9, stronger effect = lower value",0.95 (inactive)
same,normalized growth,"S. cerevisiae deletion strains, locus YLR113W, strain HOG1, stronger effect = lower value",0.931 (inactive)
same,normalized growth,"S. cerevisiae deletion strains, locus YLR262C, strain YPT6, stronger effect = lower value",0.901 (inactive)
same,normalized growth,"S. cerevisiae deletion strains, locus YLR268W, strain sec22, stronger effect = lower value",0.866 (active)
same,normalized growth,"S. cerevisiae deletion strains, locus YLR330W, strain CHS5, stronger effect = lower value",0.752 (active)
same,normalized growth,"S. cerevisiae deletion strains, locus YLR342W, strain FKS1 (second series), stronger effect = lower value",0.723 (active)
same,normalized growth,"S. cerevisiae deletion strains, locus YLR371W, strain rom2, stronger effect = lower value",0.794 (active)
same,normalized growth,"S. cerevisiae deletion strains, locus YLR418C, strain cdc73, stronger effect = lower value",0.532 (active)
same,normalized growth,"S. cerevisiae deletion strains, locus YML016C, strain PPZ1, stronger effect = lower value",0.947 (inactive)
same,normalized growth,"S. cerevisiae deletion strains, locus YML032C, strain rad52, stronger effect = lower value",0.723 (active)
same,normalized growth,"S. cerevisiae deletion strains, locus YML124C, strain tub3, stronger effect = lower value",0.941 (inactive)
same,normalized growth,"S. cerevisiae deletion strains, locus YMR078C, strain ctf18, stronger effect = lower value",0.893 (active)
same,normalized growth,"S. cerevisiae deletion strains, locus YMR223W, strain ubp8, stronger effect = lower value",0.845 (active)
same,normalized growth,"S. cerevisiae deletion strains, locus YMR263W, strain SAP30, stronger effect = lower value",0.845 (active)
same,normalized growth,"S. cerevisiae deletion strains, locus YMR307W, strain GAS1, stronger effect = lower value",0.658 (inactive)
same,normalized growth,"S. cerevisiae deletion strains, locus YNL067W, strain RPL9B, stronger effect = lower value",0.856 (active)
same,normalized growth,"S. cerevisiae deletion strains, locus YNL183C, strain NPR1, stronger effect = lower value",0.916 (inactive)
same,normalized growth,"S. cerevisiae deletion strains, locus YNL233W, strain BNI4, stronger effect = lower value",0.717 (active)
same,normalized growth,"S. cerevisiae deletion strains, locus YNL250W, strain rad50, stronger effect = lower value",0.969 (inactive)
same,normalized growth,"S. cerevisiae deletion strains, locus YNL271C, strain bni1, stronger effect = lower value",0.921 (inactive)
same,normalized growth,"S. cerevisiae deletion strains, locus YNL298W, strain CLA4, stronger effect = lower value",0.894 (active)
same,normalized growth,"S. cerevisiae deletion strains, locus YNL307C, strain MCK1, stronger effect = lower value",0.676 (active)
same,normalized growth,"S. cerevisiae deletion strains, locus YNL322C, strain KRE1, stronger effect = lower value",0.95 (inactive)
same,normalized growth,"S. cerevisiae deletion strains, locus YNR052C, strain pop2, stronger effect = lower value",0.882 (active)
same,normalized growth,"S. cerevisiae deletion strains, locus YOL006C, strain TOP1, stronger effect = lower value",0.396 (active)
same,normalized growth,"S. cerevisiae deletion strains, locus YOL012C, strain htz1",0.856 (inactive)
same,normalized growth,"S. cerevisiae deletion strains, locus YOL147C, strain pex11, stronger effect = lower value",0.904 (active)
same,normalized growth,"S. cerevisiae deletion strains, locus YOR061W, strain CKA2, stronger effect = lower value",0.942 (inactive)
same,normalized growth,"S. cerevisiae deletion strains, locus YOR069W, strain VPS5, stronger effect = lower value",0.909 (active)
same,normalized growth,"S. cerevisiae deletion strains, locus YOR136W, strain idh2, stronger effect = lower value",0.95 (inactive)
same,normalized growth,"S. cerevisiae deletion strains, locus YOR144C, strain elg1, stronger effect = lower value",0.924 (active)
same,normalized growth,"S. cerevisiae deletion strains, locus YOR184W, strain ser1, stronger effect = lower value",0.622 (active)
same,normalized growth,"S. cerevisiae deletion strains, locus YOR231W, strain MKK1, stronger effect = lower value",0.921 (inactive)
same,normalized growth,"S. cerevisiae deletion strains, locus YOR316C, strain cot1, stronger effect = lower value",0.953 (inactive)
same,normalized growth,"S. cerevisiae deletion strains, locus YPL055C, strain LGE1, stronger effect = lower value",0.752 (active)
same,normalized growth,"S. cerevisiae deletion strains, locus YPL256C, strain CLN2, stronger effect = lower value",0.932 (inactive)
same,normalized growth,"S. cerevisiae deletion strains, locus YPR119W, strain clb2, stronger effect = lower value",0.936 (inactive)
same,normalized growth,"S. cerevisiae deletion strains, locus YPR141C, strain kar3, stronger effect = lower value",0.978 (inactive)
same,normalized growth,"S. cerevisiae deletion strains, locus YPR163C, strain tif3, stronger effect = lower value",0.853 (active)
same,normalized growth,"S. cerevisiae deletion strains, locus YPR167C, strain met16, stronger effect = lower value",0.901 (active)
same,normalized growth,"S. cerevisiae deletion strains, strain wtn01, stronger effect = lower value",0.887 (active)
same,normalized growth,"S. cerevisiae strains, strain wild type, stronger effect = lower value",0.884 (active)
